# Giardia FBPA inh = Giardia lamblia aldolase inhibition | 290,000 compounds, 0.71% hits | AID 2451 | purified Giardia FBPA | A8B2U2 | Potency, µM (top dose mostly 59.6 µM), inactives show top-dose activity, negative = inhibition, actives largely listed as inhibitors; note: potency is the fitted concentration of half-maximal effect; % is set by controls: 0 for no effect and ±100 for the full control effect; nearly all actives have a fitted effect of over 55% in size
# Target sequence (A8B2U2 whole entry, looked up): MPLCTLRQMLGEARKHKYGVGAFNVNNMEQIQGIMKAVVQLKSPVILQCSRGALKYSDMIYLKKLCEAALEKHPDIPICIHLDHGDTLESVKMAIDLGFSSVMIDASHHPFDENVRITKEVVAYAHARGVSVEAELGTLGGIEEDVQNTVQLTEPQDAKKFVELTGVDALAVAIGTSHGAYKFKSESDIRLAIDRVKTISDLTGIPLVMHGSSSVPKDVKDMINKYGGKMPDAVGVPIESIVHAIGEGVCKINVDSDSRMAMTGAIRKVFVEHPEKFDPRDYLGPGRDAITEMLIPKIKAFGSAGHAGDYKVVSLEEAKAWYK
#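 Giardia FBPA (40 nM reagent) was preincubated 10 min at RT with compound (up to 57.5 uM final), then substrate plus GAPDH/TPI/NAD/arsenate coupling system with diaphorase/resazurin was added; resorufin fluorescence (525/598 nm) was read after 20 min.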
# Shiga toxin inh = blocks Shiga toxin action in Vero cells; Vero cells, Shiga toxin protein synthesis inhibition reporter; inhibition, % at 38.7 µM; 290,000 compounds, 9.2% hits; in the data active = inhibition mostly above about 28%, no sharp cut-off; inactive = mostly below about 43%; note: 0% is about no effect
# Pf growth 48h = P. falciparum growth inhibition at 48 hours (one generation). Potency, µM (titrated, usually from 28.7 µM), for inactives: at the highest dose activity change, negative = inhibition, actives largely listed as inhibitors. AID 504832. P. falciparum luciferase growth in erythrocytes, 48 h. 310,000 compounds, 5.9% hits; note: potency is the fitted concentration of half-maximal effect; % is set by controls: 0 for no effect and ±100 for the full control effect
#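 Luciferase-expressing P. falciparum in infected erythrocytes (2% hematocrit, 0.1% parasitemia final) in RPMI 1640/0.5% Albumax were exposed to compound for 48 hours at 37 C, 5% CO2; growth read as luminescence.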
# Pf growth 96h = inhibits malaria parasite growth, 96 h; 320,000 compounds, 6.9% hits; Potency, µM (highest dose often 28.7 µM), for the others: top-dose activity change, negative = inhibition, actives largely listed as inhibitors; P. falciparum luciferase reporter growth, 96 h; note: potency is the fitted concentration of half-maximal effect; % is set by controls: 0 for no effect and ±100 for the full control effect
#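 Delayed-death screen, second-generation endpoint: infected erythrocytes, 2% hematocrit, 0.05% parasitemia final; 96 hours at 37 C, 5% CO2; luciferase detection reagent; luminescence decrease equals reduced growth.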
# NS1 inh = influenza NS1 inhibition | Potency, µM (doses to about 46.1 µM), without a hit: at the highest dose activity, positive = more growth | 270,000 compounds, 0.4% hits; calls by dose curve; note: potency is the fitted concentration of half-maximal effect; actives are rising curves; nearly all actives have a fitted effect of over 50% in size
#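 Growth recovery, yeast-based: influenza A NS1 expressed in S. cerevisiae causes slow growth, and suppressors are detected by OD600. The parent strain without NS1 is used as positive control.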
# CHX counter = affects cycloheximide protein synthesis inhibition readout, counter-screen; 300,000 compounds, 12% hits; cell reporter, cycloheximide protein synthesis inhibition counterscreen; max response, %; in the data active = max response mostly above about 13%, no sharp cut-off; inactive = mostly below about 14%; note: read at 38.3 µM for the half of the compounds with a filed dose; 0% is about no effect
# An asterisk follows results filed as active; ? = inconclusive; / = no result given; + = active, no number; [ ] = another dose, or the depositor's remark. Only some compounds are listed: those with a hit (about 21% of all), similar ones and a draw of the others. Unless noted, calls come from the whole dose curve; as a rule, active = well fitted curve in the direction sought with a large enough effect; inconclusive = small, poorly fitted or top-dose-only effect, or another doubt; inactive = no such curve, though single readings can be large; an effect the other way counts as inactive or inconclusive.
SMILES,Giardia FBPA inh,Shiga toxin inh,Pf growth 48h,Pf growth 96h,NS1 inh,CHX counter
CCOc1c(Br)cc(C2CC(=O)Nc3cc(OC)c(OC)cc32)cc1OC (stereo unspecified),-0.4%,-8.4,?,161.5%,9.4%,0.5
Cc1ccc(Cl)cc1N1CCN(C(=O)c2cc3c(=O)[nH]c4ccccc4c3n2C)CC1,-8.8%,14.2,?,9.28µM*,12.8%,-2.4
Brc1cnc2nc(SC/C=C/c3ccccc3)[nH]c2c1,3.4%,12.6,?,-19.2%,-4.4%,0.9
Cc1nc2ccc(NC(=O)Cc3ccsc3)cc2s1,1.7%,25.0,/,110.1%,-1.3%,27.6*
CCCc1c(C(=O)N/N=C/c2ccccc2C(F)(F)F)nnn1-c1nonc1N,-4.2%,-7.0,?,?,-4.2%,-1.9
Cc1nc(N2CCOCC2)c2nc(-c3ccccc3)n(CCN3CCCC3)c2n1,4.5%,/,/,/,/,/
COc1cc2ccccc2cc1-c1nnc(COc2ccccc2)o1,12.5%,23.8,/,21.6%,-19.5%,5.9
Cc1cccc(NC(=O)c2csnn2)n1,-1.2%,49.9,5.6%,4.2%,/,3.8
COCCCN1C(=O)C2C(C(=O)Nc3cccc(Cl)c3)C3C=CC2(O3)C1C(=O)NC1CCCCC1 (stereo unspecified),5.5%,14.8,-19.2%,33.0%,2.5%,-5.0
Nc1cc(=O)[nH]c(SCc2nnnn2-c2ccc(Cl)cc2)n1,3.8%,-0.7,12.2%,0.208µM*,?,1.8
CCOc1ccc(NC(=O)c2cnccn2)cc1,-12.7%,17.8*,101.3%,27.5%,-6.1%,17.6*
CCOc1ccc(N(C)Cc2cc(=O)oc3ccc(OCC)cc23)cc1,-2.4%,-12.0,-28.8%,13.0%,2.2%,3.9
CCOC(=O)c1c(C=O)c2sc(C)cc2n1C,0.4%,58.8,11.5%,-10.5%,/,22.1*
Cc1ccc(NC(=O)C2CC(=O)NC(Nc3cccc(C)c3)=N2)cc1 (stereo unspecified),1.6%,-21.2,15.7%,2.08µM*,2.5%,-2.3
CC(=O)Nc1ccccc1C(=O)OCC(=O)c1ccccc1Cl,-0.1%,53.2*,59.1%,107.1%,-18.8%,23.6*
Cc1cc(C)cc(OCC(=O)Nc2nonc2NC(=O)COc2cc(C)cc(C)c2)c1,1.4%,-7.5,?,-19.7%,-0.8%,1.6
Cc1[nH]n(-c2ccccc2)c(=O)c1C=NC1CCCCC1,1.2%,48.9*,27.3%,-13.3%,/,14.0*
CC(C(=O)NC1=NCCS1)(C(F)(F)F)C(F)(F)F,0.2%,10.0,-2.3%,/,-4.3%,-4.4
COc1cc(NC(=O)c2cccs2)cc(OC)c1,-1.7%,+,74.5%,10.4µM*,-45.6%,14.9*
CC(=O)OC[C@H]1O[C@@H](O/N=C2/[C@H]3O[C@@H]3[C@@H](O)[C@H]3[C@H]2CCn2c(=O)n(-c4ccccc4)c(=O)n23)[C@H](OC(C)=O)[C@@H](OC(C)=O)[C@@H]1OC(C)=O,-0.8%[12.9 µM],/,/,/,/,/
CCc1ccc(S(=O)(=O)NCc2csc(-c3cccnc3)n2)s1,-9.8%,5.3,0.7%,0.738µM*,-163.0%,4.6
O=C(O)CCSc1nnc(COc2cccc3ccccc23)n1-c1cccc(Cl)c1,3.5%,-10.6,?,-25.8%,/,3.1
O=C(Nc1cccc(C(F)(F)F)c1)C1CCN(S(=O)(=O)c2ccc(N3CCCC3=O)cc2)CC1,/,9.1,?,13.1µM*,?,6.3
Cn1c(=O)c(C(=O)COC(=O)c2cc(-c3ccco3)nc3ccccc23)c(N)n(Cc2ccccc2)c1=O,-22.9%,28.6,5.22µM*,6.57µM*,8.91µM*,-0.6
Cc1ccccc1N1C(=O)c2cc(N)ccc2N/C1=C\F,/,/,-6.9%,?,/,/
SMILES,Giardia FBPA inh,Shiga toxin inh,Pf growth 48h,Pf growth 96h,NS1 inh,CHX counter
CCCc1cc(=O)oc2c(CNc3ccc(OCC)cc3)c(O)ccc12,?,30.0,?,?,-12.7%,7.9
C/C(=N\Nc1nccnc1Cl)c1ccc(O)c(C)c1,?,/,70.2%,122.5%,1.5%,28.1*
O=C(NNC(=O)c1cc(Br)c(Br)s1)c1csc(N2CCOCC2)n1,/,/,?,18.6%,/,/
CC1(C)CC(N2CCN(c3ccccc3)CC2)=CC(=[N+]2CCCC2)C1,8.5%,-15.4,1.65µM*,6.1%,-16.0%,-8.9
NC(=O)CSc1nc2ccccc2n1-c1ccccc1,-2.5%,-6.6,-16.1%,9.28µM*,9.8%,-5.5
CC(=O)c1ccc(NC(=O)C2CCCN(S(=O)(=O)c3cccc4nonc34)C2)cc1 (stereo unspecified),2.4%,-9.8,0.0%,-22.2%,8.0%,1.2
COC(=O)C1C(C)OC(=O)NC1c1ccccc1 (stereo unspecified),0.3%[12.9 µM],/,/,/,/,/
Cc1cc(-c2ccccc2)nc(N2CCC(C(=O)NCc3ccccc3Cl)CC2)n1,0.2%,54.4*,39.2%,-18.4%,18.5%,26.6*
CCOc1cc2c(cc1OCC)-n1cccc1C(c1cc(OC)ccc1F)NC2 (stereo unspecified),-18.7%,-6.7,?,2.94µM*,-32.1%,-4.9
COc1ccccc1C1c2ccc3ccccc3c2Oc2ncn(CCN(C)C)c(=N)c21 (stereo unspecified),-1.1%,-6.5,3.29µM*,2.33µM*,-4.3%,-3.5
CCN(CC)c1ccc(NC(=O)c2ccc(Br)o2)c(C)c1,-22.5%,27.9*,7.38µM*,/,-2.1%,16.2
Cc1nc2ccc(N=NC3=C(O)CCCC3=O)cc2s1,-2.9%,72.2*,15.1%,27.4%,-14.5%,49.8*
COc1ccc(C)cc1Nc1nc(-c2c[nH]c3ccccc23)cs1,-9.4%,-16.8,?,2.08µM*,?,8.6
Cc1sc2ncnc(N3CCC(C(=O)Nc4sc5c(c4C(N)=O)CCC(C)C5)CC3)c2c1C (stereo unspecified),/,/,-8.8%,-10.8%,/,/
CCc1ccc(CN(C)C(=O)c2ccc3c(=O)n4c(nc3c2)CCC4)cc1,/,-0.8,-14.3%,?,6.6%,-2.1
Cc1ccc(C)c2[nH]c(=O)c(CN(Cc3ccco3)C(=O)Nc3ccccc3)cc12,8.0%,-7.7,11.7µM*,?,-51.3%,16.3
COC(=O)Cc1csc(N)n1,-17.7%,21.8,8.5%,?,-1.8%,-1.2
C#CCOCCOCCOCCNc1nc(N2CCOCC2)nc(N2CCN(C(=O)CCCCCCCCCCNC(=O)[C@H](CO)n3cc(CCCSC)nn3)CC2)n1,/,/,0.522µM*,0.522µM*,/,/
COc1ccc(C2CC(c3ccc(C)o3)=NN2C(C)=O)cc1 (stereo unspecified),3.8%,96.6*,48.4%,?,-2.0%,20.8*
COc1ccc(NC(=O)c2ccc(NC(=O)COC(=O)c3cnc(C)cn3)cc2)cc1,/,/,9.8%,31.3%,/,/
O=C(NCc1nc(-c2ccc(Cl)cc2)no1)c1ccco1,-2.3%,5.5,43.1%,?,-4.1%,11.2
Cc1c(NC(=O)CN2C(=O)NC(C)(c3ccc(Cl)cc3)C2=O)c(=O)n(-c2ccccc2)n1C (stereo unspecified),/,/,-24.7%,0.9%,/,/
CCN(CC(=O)Nc1c(F)cccc1F)C(=O)c1ccc2ncsc2c1,/,/,1.5%,20.9%,/,/
C/C(=N\NC(=O)c1ccoc1C)c1ccccc1,-5.1%,63.6*,179.6%,140.9%,-0.5%,44.1*
COc1ccc(-c2cc(C(=O)N3CCOCC3)no2)cc1OC,-2.9%,128.8*,87.8%,1.31µM*,0.9%,29.1*

# Screens deposited in PubChem by National Center for Advancing Translational Sciences (NCATS).
